# Screens as filed in PubChem BioAssay.
# RGS12 GoLoco inh = RGS12 GoLoco-Gai1 interaction inhibition; P63096; Gai1:RGS12 GoLoco peptide FP, rhodamine, 10 min; Potency, µM (titrated, usually from 61.6 µM), most hits filed as inhibitors; 230,000 tested, 0.44% active; active = well fitted inhibition curve with a large enough effect, not every such curve was filed as active; inactive = no such curve, though single readings can be large or run the other way; note: nearly all actives have a fitted effect of over 30% in size
# TR SRC2 fluor cs = Texas Red fluorescence interference in TRb-SRC2 counter-screen; 280,000 tested, 0.29% active; TRb/SRC2 Texas Red total fluorescence interference; Potency, µM (series often up to 106 µM); active = well fitted curve in either direction with a large enough effect; inconclusive = small, poorly fitted or top-dose-only effect
#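 Flags fluorescent or light-absorbing compounds by total fluorescence, S + 2P, at 555 nm excitation and 632 nm emission. Mixture: 20 nM Texas Red SRC2 peptide, 0.6 uM human TRb LBD, 1 uM T3, 5% DMSO; compound exposure 5 h at ambient temperature.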
# ERG-DNA inh = ERG Ets/DNA interaction inhibition; AID 624246; 370,000 tested, 0.028% active; Potency, µM (doses to about 76.9 µM), most hits filed as inhibitors; fluorescence polarization, His-ERG Ets domain / labelled DNA; P11308; active = well fitted inhibition curve with a large enough effect in the polarisation, with a control signal flat; inconclusive = small, poorly fitted or top-dose-only effect, or effect the other way, or a change in a side signal; inactive = no such curve, though single readings can be large or run the other way; the % refers to the polarisation;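 note: polarization taken with two DNA probes labelled with fluorescein and Texas red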
#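 His-tagged ERG Ets domain (1 uM in the protein solution; 300mM KCl, 50mM Tris-HCl, 1mM EDTA, 1mM DTT, pH 7.5) received compound, then a probe mix of 5 nM fluorescein-DNA and 100nM Texas-615-DNA. Fluorescence polarization was read for both dyes.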
# CBFb-RUNX1 inh = CBF-beta/RUNX1 interaction disruption; Q01196+Q13951; AlphaScreen CBFb-His/RUNX1-biotin binding, biochemical; Potency, µM (series often up to 59.8 µM), actives largely listed as inhibitors; 230,000 tested, under 10 active; AID 1477
#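 CBF-beta (His) and RUNX1 (biotin), 30 nM each; 20 min preassociation; + compound, 15 min; + beads 50 ng each (Ni, streptavidin), 90 min; RT; AlphaScreen read.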
# TRb-SRC2 inh = disrupts binding of human TR beta to SRC2; P10828; TRbeta-SRC2 peptide binding, fluorescence polarization; receptor liganded with 1 µM T3; Potency, µM (series often up to 106 µM), hits mostly inhibitors; 280,000 tested, 0.065% active; AID 1469; note: nearly all actives have a fitted effect of over 50% in size
# Target sequence (P10828 whole entry, looked up): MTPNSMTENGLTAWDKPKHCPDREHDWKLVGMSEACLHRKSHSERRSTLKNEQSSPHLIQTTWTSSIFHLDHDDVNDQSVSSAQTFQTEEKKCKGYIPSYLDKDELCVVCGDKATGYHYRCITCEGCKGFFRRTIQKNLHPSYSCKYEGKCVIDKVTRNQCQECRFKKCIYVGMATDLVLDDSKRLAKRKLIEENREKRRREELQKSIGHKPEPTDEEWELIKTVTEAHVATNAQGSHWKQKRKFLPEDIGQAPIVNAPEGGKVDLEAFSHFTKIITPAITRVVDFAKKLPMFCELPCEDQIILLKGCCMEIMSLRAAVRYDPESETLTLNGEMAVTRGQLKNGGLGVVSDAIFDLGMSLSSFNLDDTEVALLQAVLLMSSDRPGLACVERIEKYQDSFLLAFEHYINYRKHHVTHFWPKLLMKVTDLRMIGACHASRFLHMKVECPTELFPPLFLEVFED
#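 Quantitative HTS by FP: 0.6 uM TRb LBD, 20 nM labeled SRC2 20-mer, 1 uM T3, 5% DMSO; 5 hr ambient incubation; % activity per concentration and potencies from concentration series.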
# a7 integrin act = activates integrin-mediated alleviation for muscular dystrophy | alpha7betagal myoblasts, beta-gal FDG fluorescence, 48 h | Potency, µM (highest dose often 38.3 µM), usual class: activators | 350,000 tested, 0.064% active | AID 624291; note: nearly all actives have a fitted effect of over 60% in size
#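 Alpha7betagal+/- myoblasts (passage 13) were plated 16-24 hr, then exposed to compounds (1:260 dilution of DMSO stock) for 48 hours at 37C. After MPER lysis, β-galactosidase reporter activity was read as FDG fluorescence (ex 480/em 540) after 30 minutes.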
# A number is an active result; . = inactive; ? = inconclusive; / = not tested or not shown; [ ] = dose if it differs, or a comment. Only some compounds are listed: those with a hit (about 0.45% of all), similar ones and a draw of the others. Unless noted, calls come from the whole dose curve; as a rule, active = well fitted curve in the direction sought with a large enough effect; inconclusive = small, poorly fitted or top-dose-only effect, or another doubt; inactive = no such curve, though single readings can be large; an effect the other way counts as inactive or inconclusive.
SMILES,RGS12 GoLoco inh,TR SRC2 fluor cs,ERG-DNA inh,CBFb-RUNX1 inh,TRb-SRC2 inh,a7 integrin act
C=C1c2cccc(O)c2C(O)=C2C(=O)[C@]3(O)C(O)=C(C(N)=O)C(=O)[C@@H](N(C)C)[C@@H]3[C@@H](O)[C@H]12,.,31.6µM[quencher],.,/,.,.
CC(C)(C)[C@H](O)[C@H](Cc1ccc(Cl)cc1)n1cncn1,/,.,/,/,.,/
CC(=O)c1ccc(NC(=O)Cn2c3ncccc3c(=O)n2-c2ccc(C)cc2)cc1,/,89.1µM[quencher],.,/,?,/
CN(C)NC1=CC(=[N+]2CCCC2)CC(C)(C)C1,.,.,.,.,.,.
O=[N+]([O-])c1ccc2c(c1)Cc1ccccc1-2,/,.,/,/,.,/
C[N+]1(CCOc2ccc([N+](=O)[O-])cc2)CCOCC1,18µM,.,.,.,.,.
O=C(COC(=O)c1cc2ccccc2oc1=O)Nc1ccc(F)cc1F,.,.,.,.,.,4.5µM
CC1C[N+](=C2C=C(N3CCOCC3)CC(C)(C)C2)CC(C)O1 (configuration not stated),25.1µM,.,.,.,.,.
C=CCC(C)(O)c1cccc(Br)c1 (configuration not stated),.,.,/,.,.,/
COc1ccc(C2=CC(=O)C[C@H](c3ccc(OC)cc3)C2)cc1,/,/,.,/,/,.
CC(C)(C)c1ccc(O)c(C(C)(C)C)c1,/,.,/,/,.,/
CC(=O)Nc1cccc(N(C)S(C)(=O)=O)c1,.,.,.,.,.,.
Cc1cc(C)c2c(=O)n(CC(=O)NCCCN3CCOCC3)sc2n1,31.6µM,.,.,.,.,.
Cn1cc(S(=O)(=O)N2CCCC2)cc1C(=O)Nc1cccc(C(F)(F)F)c1,/,/,.,/,/,.
Cc1noc(C)c1-c1ccc2ncnc(NCc3cccn3C)c2c1,/,.,/,.,.,/
CCc1ccccc1NC(=O)N1CCOc2ccccc21,/,0.0089µM[quencher],.,/,.,/
Oc1cccc2ccc[n+](CC(O)Cn3c4ccccc4c4ccccc43)c12 (configuration not stated),.,0.89µM[quencher],.,.,.,.
CC1(C)C(=O)Nc2ccccc2N1C(=O)CSc1nc(-c2ccccc2)cs1,.,32µM[quencher],.,.,.,.
Nc1cc(Cl)nc(C(=O)O)c1Cl,/,.,/,/,.,/
O=C1CCCC(O)=C1N=Nc1ccc(C(=O)O)cc1,.,.,28.2µM,?,?,?
COc1cc2c(cc1OC)-c1cc3cc(OC)c(OC)cc3c(=O)n1CC2,.,.,/,.,.,/
COc1cc2ncnc(Nc3cccc(Br)c3)c2cc1OC,.,.,/,.,.,/
COC(=O)c1c(-c2cccs2)csc1NC(=O)c1cccc(Cl)c1,/,1122µM[quencher],.,/,?,/
CCCc1ccc(OCC(=O)Nc2sc3c(c2C(=O)OCC)CCC(C(C)(C)C)C3)cc1 (configuration not stated),/,10µM[quencher],.,/,?,/
C=CCn1c(P(=O)(O)c2ccccc2)nc2ccccc21,5.62µM,.,.,.,.,.
SMILES,RGS12 GoLoco inh,TR SRC2 fluor cs,ERG-DNA inh,CBFb-RUNX1 inh,TRb-SRC2 inh,a7 integrin act
O=C(CN1C(=O)c2ccccc2S1(=O)=O)Nc1ccc([N+](=O)[O-])cc1,/,/,.,/,/,.
Cc1cc2ccccc2n1CCNC(=O)c1ccc(S(=O)(=O)N2CCCCC2)cc1,.,44.7µM[fluorescent],25.1µM,.,.,.
CCCSc1nc2c(cnn2-c2ccccc2)c(=O)n1N,.,.,.,.,.,.
Cc1ccccc1NC(=O)c1ccc(Cl)c(S(=O)(=O)N2CCCCCC2)c1,/,0.794µM[quencher],.,/,?,/
Nc1ccc2c(c1)-c1ccccc1S(=O)(=O)N2,2µM,.,.,.,.,.
Cc1nn(C)c(Oc2ccccc2)c1/C=N/OCc1ccc(C(=O)OC(C)(C)C)cc1,/,.,/,/,.,/
